Screening data deposited in PubChem BioAssay by National Center for Advancing Translational Sciences (NCATS).
RECQ1 helicase: inhibitors of human RECQ1 DNA helicase; P46063; RECQ1 DNA unwinding, red fluorescence kinetic read; Potency, µM (doses to about 57.3 µM), for the others: at the highest dose activity, negative = inhibition, usual class: inhibitors; 240,000 tested, 0.54% active; AID 2549;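 further: plate controls were vehicle for no effect and no enzyme for full effect; nearly all actives have a fitted effect of over 30% in size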
Target sequence (P46063 whole entry, looked up): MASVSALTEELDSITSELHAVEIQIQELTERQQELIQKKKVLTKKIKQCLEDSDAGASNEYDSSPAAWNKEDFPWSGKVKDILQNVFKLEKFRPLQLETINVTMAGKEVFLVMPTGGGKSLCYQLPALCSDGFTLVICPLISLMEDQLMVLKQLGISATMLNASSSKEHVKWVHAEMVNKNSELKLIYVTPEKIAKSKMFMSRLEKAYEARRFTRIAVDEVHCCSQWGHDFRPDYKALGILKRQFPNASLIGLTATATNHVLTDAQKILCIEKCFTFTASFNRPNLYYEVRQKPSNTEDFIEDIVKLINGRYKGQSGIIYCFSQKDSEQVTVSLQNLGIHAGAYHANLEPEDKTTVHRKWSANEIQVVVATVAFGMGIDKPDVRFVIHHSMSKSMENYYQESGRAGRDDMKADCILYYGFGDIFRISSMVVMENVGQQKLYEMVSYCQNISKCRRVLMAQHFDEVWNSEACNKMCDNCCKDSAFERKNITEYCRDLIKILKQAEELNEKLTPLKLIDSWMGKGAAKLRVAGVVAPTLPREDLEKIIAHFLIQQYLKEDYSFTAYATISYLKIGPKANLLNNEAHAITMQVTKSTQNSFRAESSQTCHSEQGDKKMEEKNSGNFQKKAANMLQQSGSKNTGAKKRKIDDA
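RECQ1T1 50 nM; forked duplex (20 bp + 30-nt ss tails) 200 nM, ATP 2 mM final; pH 8.0, 2 mM MgCl2, 2.5 ug/ml poly(dI-dC); 15 min compound preincubation; discontinuous kinetic read over 2 h at RT.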
APE1 inh-1: inhibitors of human APE1 endonuclease; P27695; recombinant APE1, TAMRA/BHQ-2 abasic DNA cleavage fluorescence; Potency, µM (titrated, usually from 65.8 µM), inactives show at the top dose activity change, negative = inhibition, actives largely listed as inhibitors; 350,000 tested, 0.35% active; AID 2517;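 further: plate controls were vehicle for no effect and reference inhibitor for full effect; nearly all actives have a fitted effect of over 55% in size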
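Measures dequenching upon AP-site incision of a 5'-TAMRA/3'-BHQ-2 THF-containing duplex, 50 nM; human APE1 0.75 nM after 15 min room-temperature exposure to compound; kinetic three-point read at one-minute spacing.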
BLM helicase inh: inhibitors of human Bloom syndrome helicase BLM; Potency, µM (titrated, usually from 56.1 µM), inactives show at the top dose activity change, negative = inhibition, actives largely listed as inhibitors; recombinant BLM DNA unwinding, fluorescence dequenching; 350,000 tested, 0.2% active;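 further: plate controls were vehicle for no effect and no enzyme for full effect; nearly all actives have a fitted effect of over 35% in size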
KDM4E inh: inhibitors of human JMJD2E histone demethylase; JMJD2E catalytic domain, FDH-coupled NADH fluorescence (FDH is formaldehyde dehydrogenase); Potency, µM (titrated, usually from 57.1 µM), inactives show top-dose activity change, negative = inhibition, most hits filed as inhibitors; 230,000 tested, 1.6% active; active means well fitted inhibition curve with a large enough effect, not every such curve was filed as active; inconclusive means small, poorly fitted or top-dose-only effect, or another doubt; inactive means no such curve, though single readings can be large or run the other way;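 further: 0% = wells with enzyme and -100% = buffer wells without enzyme; nearly all actives have a fitted effect of over 50% in size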
L3MBTL1 inh: inhibitors of human L3MBTL1; Q9Y468; AlphaScreen L3MBTL1–H3K9me1 peptide binding; Potency, µM (series often up to 57.1 µM), without a hit: at the top dose activity, negative = inhibition, most hits filed as inhibitors; 230,000 tested, 0.66% active; further: nearly all actives have a fitted effect of over 60% in size
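L3MBTL1 50 nM + b-AHA-H3(1-15)K9me1 75 nM, 30 min RT; compound added, 30 min RT; streptavidin donor/Ni-chelate acceptor beads 10 ug/mL each final, 30 min RT dark; AlphaScreen read.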
KAT2A inh: blocks human GCN5L2 histone acetyltransferase | Q92830 | AID 504327 | Potency, µM (titrated, usually from 58.9 µM), inactives show at the top dose activity change, negative = inhibition, most hits filed as inhibitors | GCN5L2 HAT assay, ThioGlo1 CoA-SH fluorescence | 390,000 tested, 0.21% active
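Titration-based screen in which CoA formation is detected via maleimide probe ThioGlo1 (50uM) turning fluorescent on thiol reaction; substrates H3(1-25) 75uM and acetyl-CoA 70uM, GCN5L2 20nM, 20 min incubation at room temperature.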
APE1 dye cs: counter-screen for APE1 inhibitors: DNA dye displacement. AID 2564. shares compounds with APE1 inh-1. 480 tested, 7% active. Potency, µM (series often up to 28.5 µM), for the others: at the highest dose activity change, negative = inhibition, actives largely listed as inhibitors. DNA fluorescent dye displacement counterscreen, fluorescence;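 further: loss of thiazole orange fluorescence as the dye is displaced from duplex DNA; 0% = ThO with dsDNA and no compound and -100% = ThO without dsDNA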
EndoIV counter: Endo IV (E. coli) inhibition counter-screen; shares compounds with APE1 inh-1; E. coli Endo IV, fluorogenic AP-site DNA cleavage; Potency, µM (doses to about 27.1 µM), for inactives: top-dose activity change, negative = inhibition, most hits filed as inhibitors; 560 tested, 4% active;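 further: plate controls were uninhibited enzyme wells for no effect and no enzyme buffer wells for full effect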
APE1 inh-2: confirmation of inhibitors of human APE1 endonuclease | shares compounds with APE1 inh-1 | purified APE1, fluorogenic abasic-site DNA cleavage | Potency, µM (top dose mostly 57.1 µM), inactives show at the top dose activity change, negative = inhibition, actives largely listed as inhibitors | 750 tested, 44% active; further: nearly all actives have a fitted effect of over 30% in size
APE1 FP: displaces DNA from human APE1 in FP assay; Potency, µM (top dose mostly 28.5 µM), for the others: top-dose activity, negative = inhibition, actives largely listed as inhibitors; APE1 binding to TAMRA-labelled double-stranded DNA, fluorescence polarization displacement; 480 tested, 7% active; shares compounds with APE1 inh-1
Starred values were filed as active, the others as inactive; i = inactive; ? = inconclusive; · = no result shown; ! = repeats disagree; [ ] = dose if it differs, or a comment. The sample as a whole holds a higher share of hits than the screen did. Unless noted, the call rests on the fitted dose curve; in most records, active means well fitted curve in the direction sought with a large enough effect; inconclusive means small, poorly fitted or top-dose-only effect, or another doubt; inactive means no such curve, though single readings can be large; an effect the other way counts as inactive or inconclusive. Unless noted, on the % scale 0 is the no-effect control and ±100 the full control effect; potency means the concentration at half of the fitted maximal effect.

SMILES	RECQ1 helicase	APE1 inh-1	BLM helicase inh	KDM4E inh	L3MBTL1 inh	KAT2A inh	APE1 dye cs	EndoIV counter	APE1 inh-2	APE1 FP
Cc1sc2ncnc(SCC(=O)NC(=O)NCc3ccco3)c2c1C	?	28µM*	-27%	-8%	?	-6%	15%	-1%	?	20%
CN(C)c1cncc(C(=O)O)c1	-18%	17%	-16%	?	·	0%	·	·	·	·
CCN1CCN(C(=O)CN(CC)S(=O)(=O)c2ccc3ccccc3c2)CC1	·	18%	0%	·	0%	1%	·	·	·	·
CCC(=O)O[C@@H]1CC(=O)O[C@H](C)C/C=C/C=C/[C@H](O)[C@H](C)C[C@H](CC=O)[C@H](O[C@@H]2O[C@H](C)[C@@H](O[C@H]3C[C@@](C)(O)[C@@H](OC(=O)CC)[C@H](C)O3)[C@H](N(C)C)[C@H]2O)[C@H]1OC	·	-3%[21 µM]	·	·	·	·	·	·	·	·
C=CCn1c(COc2ccccc2)nnc1SCC(=O)N/N=C/c1ccc(C)cc1	-2%	-6%	-1%	1%	-10%	?	·	·	·	·
COc1ccccc1-c1cc(=O)c2cc(O)ccc2o1	-1%	11%	1%	-5%	·	·	·	·	·	·
S=C(S)OC1CC2CC1C1CCCC21 (centres undefined)	-2%	2%	·	15%	·	8%	·	-12%[57.1 µM]	-5%	·
O=C(Cn1c(=O)n(Cc2ccco2)c(=O)c2c3c(sc21)CCCC3)Nc1ccccc1	-14%	-3%	-14%	0%	-10%	-8%	·	·	·	·
COc1ccc(-c2ccc(SCC(=O)Nc3nccs3)nn2)cc1OC	i	10%	0%	-21%	-4%	-14%	·	·	40µM*	·
O=c1oc2c3c4c(cc2s1)CCCN4CCC3	28µM*	28µM*	?	?	·	-11%	0%	46%	16µM*	-1%
Nc1cc(C(=O)O)ccc1Sc1ccccc1C(=O)O	28%	?	6%	?	·	-26%	·	·	-10%	·
NS(=O)(=O)c1ccc(-c2ccc(/C=C3\SC(=S)N(C4CCS(=O)(=O)C4)C3=O)o2)cc1 (centres undefined)	-1%	-3%	0%	-9%	·	-18%	·	·	·	·
O=C(N/N=C1\CC2CC=CC12)c1ccc(O)cc1 (centres undefined)	-10%	11%	4%	67%	5%	-1%	·	·	·	·
CO[C@H]1COC(=O)[C@H](C)COC(=O)C/C=C\[C@@H](C)[C@H](OC)COC(=O)C/C=C\[C@@H]1C	i[11.5 µM]	7%[12.4 µM]	-4%[12.4 µM]	·	·	·	·	·	·	·
Cc1ccc(-n2cnc3cc(C(=O)NC4CCCCCC4)ccc32)cc1Cl	·	·	-10%	·	·	0%	·	·	·	·
CCC(C)C(=O)OCC1(c2ccc(C)cc2OC(=O)C(C)C)CO1 (centres undefined)	-14%	?	-12%	-8%	·	-17%	?	-9%	11µM*	?
CCOC(=O)C(C(=O)N(C)Cc1ccccc1)C1CCCCC1 (centres undefined)	·	15%	-11%	·	52%	2%	·	·	·	·
Cc1c(Br)c(O)c(Br)c2sc(=O)oc12	22µM*	?	-15%	32µM*	35µM*	-25%	4%	16%	-7%[24.4 µM]	1%
O=c1c(OC2OC(CO)C(O)C(O)C2OC2OC(CO)C(O)C(O)C2O)c(-c2ccc(O)cc2)oc2cc(O)cc(O)c12 (centres undefined)	10µM*	8.9µM*	-20%	28µM*	·	?	1%	12%	?	-42%
COc1ccc2c(c1)c1c(c(=O)n(-c3cccc(Cl)c3)c(=O)n1CC(=O)NCC1CCCO1)n2C (centres undefined)	·	·	-11%	·	·	-10%	·	·	·	·
Cc1ccc(C)n1-c1ccc(C(=O)O)cc1	-6%	14µM*	49%	14µM*	·	?	·	·	13µM*	·
Cc1cc(C)c(C#N)c(SCC(=O)c2cccs2)n1	i	?	-12%	8%	·	1%	·	·	-23%	·
CCn1c(SC)nnc1C1CCCN(CC(=O)Nc2ccccc2N2CCOCC2)C1 (centres undefined)	·	1%[12.4 µM]	-10%	·	·	1%	·	·	·	·
CC(C)C(C(=O)O)N1C(=O)/C(=C/C=C/c2ccco2)SC1=S (centres undefined)	?	1.6µM*	?	?	1.8µM*	?	4%	22%	2.5µM*	-61%
NC(=O)Cn1c(=O)n(Cc2ccco2)c(=O)c2c3c(sc21)CCCCC3	?	?	?	4%	?	-28%	?	3%	10µM*	?
SMILES	RECQ1 helicase	APE1 inh-1	BLM helicase inh	KDM4E inh	L3MBTL1 inh	KAT2A inh	APE1 dye cs	EndoIV counter	APE1 inh-2	APE1 FP
Cc1ccc(C2C(C#N)=C(N)SC(N)=C2C#N)cc1	-5%	-5%	-5%	?	2%	-3%	·	·	·	·
O=C(CSc1nc(NS(=O)(=O)c2ccccc2)cc(=O)[nH]1)Nc1ccc(F)cc1	?	?	?	-24%	?	?	·	·	-8%	·
COc1ccccc1C(=O)Nc1ccc(Br)cc1C	-8%	4%	-5%	-20%	27%	-16%	·	·	·	·
O=C(O)c1ccc(COc2ccc3c4c(c(=O)oc3c2)CCC4)o1	i	?	-12%	-7%	?	-13%	-17%	5%	13µM*	?
CCN1/C(=C/c2ccc3cc(C)ccc3[n+]2C)Sc2ccc3sccc3c21	-7%	3%	2%	-9%	-23%	10%	·	·	·	·
COc1cc(/C=N/Nc2ccc(C(=O)O)cc2)ccc1O	i	14µM*	3%	?	·	-21%	-9%	5%	14µM*	13%
Cc1nc(N=Nc2ccc(C(=O)O)cc2)c(COP(=O)(O)O)c(C=O)c1O	-1%	?	·	28µM*	·	-15%	·	-10%[57.1 µM]	14µM*	·
Fc1ccc(COc2cccc(CNCc3ccncc3)c2)cc1	i	2%	-11%	-10%	10%	-1%	·	·	·	·
CCOC(=O)/C(C#N)=C/c1cc2ccccc2nc1Cl	6%	1%	0%	-1%	-3%	-1%	·	·	·	·
